RecA intein inh = Mtb RecA intein splicing inhibitors, primary screen, biochemical, fluorescence, HTS. actives 0.75% (n = 290,000). AID 2221, 2009. inhibition, % (no concentration beside the values). cell-free RecA intein splicing; in the data active = inhibition above about 30%;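 also: 0% = vehicle wells and 100% = reference inhibitor control wells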
CCHF vOTU inh-1 = CCHFV vOTU protease inhibitors, primary screen, biochemical, Pep-AMC substrate, fluorescence; actives 0.55% (n = 370,000); AID 651958, 2012; Crimean-Congo hemorrhagic fever virus L polyprotein viral ovarian tumor (vOTU) protease …; inhibition, % at 11.5 µM; also: 0% = vehicle wells with enzyme and 100% = no enzyme wells
3CLpro inhibitor = SARS-CoV 3CLpro protease inhibitors, primary screen, biochemical, quenched FRET; actives 0.14% (n = 290,000); Replicase polyprotein 1ab (Severe acute respiratory syndrome coronavirus), P0C6X7; inhibition, % at 6 µM; recombinant SARS-CoV 3CLpro, quenched FRET peptide cleavage; in the data active = inhibition above about 12%
DUSP3 inh = VHR1 phosphatase inhibitors, primary screen, biochemical, absorbance, uHTS | AID 1654, 2009 | inhibition, % at 13.3 µM | actives 0.52% (n = 290,000) | Dual specificity protein phosphatase 3 (Homo sapiens), P51452 | recombinant VHR phosphatase, pNPP absorbance; in the data active = inhibition above about 50%
Target sequence (P51452 whole entry, looked up): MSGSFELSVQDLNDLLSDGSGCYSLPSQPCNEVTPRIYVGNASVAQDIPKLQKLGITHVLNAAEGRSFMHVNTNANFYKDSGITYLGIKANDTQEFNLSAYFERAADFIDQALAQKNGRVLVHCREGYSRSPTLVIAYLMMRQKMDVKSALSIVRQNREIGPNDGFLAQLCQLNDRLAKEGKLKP
CCHF vOTU inh-2 = CCHFV vOTU protease inhibitors, confirmation, biochemical, Pep-AMC substrate, fluorescence; shares compounds with CCHF vOTU inh-1; Recombinant CCHFV vOTU; inhibition, % at 11.5 µM; actives 17% (n = 1,900)
Active calls of the source: *. A selection: hits, their analogues and other compounds. The true share with any hit is near 1.5%. Rule as the data show it, unless noted: active = inhibition above about 30%; inactive = the rest.

What do the screens show for `CCCCCCCCN1C(=O)[C@H](CC(=O)NCc2cccs2)C[C@@]2(C(=O)OCC)CCCC=C12`?
CCHF vOTU inh-1: 31*; CCHF vOTU inh-2: 14

How did Cc1c(C)n(Cc2ccc(-c3ccccc3C(=O)O)cc2)c2ccc(C(=O)N[C@@H](C)c3ccc([N+](=O)[O-])cc3)cc12 do in these assays?
CCHF vOTU inh-1: 42*; CCHF vOTU inh-2: 9

Results for COC(=O)c1ccccc1S(=O)(=O)N1CCC(NC(=O)C(Cc2cccc(OC)c2OC)NC(C)=O)CC1 (stereo not given) ?
RecA intein inh: -5; CCHF vOTU inh-1: 24; 3CLpro inhibitor: -1; DUSP3 inh: 2

How did CC(=O)c1ccc(N2CCN(C(=O)C3CCCN(S(=O)(=O)c4cnc[nH]4)C3)CC2)cc1 (stereo not given) do in these assays?
RecA intein inh: -4; CCHF vOTU inh-1: 34*; 3CLpro inhibitor: -6; DUSP3 inh: 32; CCHF vOTU inh-2: -10

Results for C/C(=N\NC(=S)NC1CCCCC1)c1ccc(OC(F)F)cc1OC(F)F ?
RecA intein inh: 0; CCHF vOTU inh-1: 33*; 3CLpro inhibitor: -8; DUSP3 inh: 13; CCHF vOTU inh-2: -6

Results for COc1ccc(C(=O)/C=C/c2ccc(OC)c(COc3ccccc3F)c2)cc1 ?
RecA intein inh: 18; CCHF vOTU inh-1: 1; 3CLpro inhibitor: 3; DUSP3 inh: -2

How did CC1(C)CC(=O)C(C=Nc2ccc(N)cc2)=C(O)C1 do in these assays?
RecA intein inh: -7; CCHF vOTU inh-1: 63*; 3CLpro inhibitor: 4; DUSP3 inh: 22; CCHF vOTU inh-2: -8

How did CCOC(=O)c1nc(C)n(-c2cc(OC)c(Cl)cc2Cl)n1 do in these assays?
RecA intein inh: 2; CCHF vOTU inh-1: -2; 3CLpro inhibitor: 3; DUSP3 inh: 32

What do the screens show for `CCc1nc2c(OCC3CCCCC3)cccn2c1N(C)C(=O)c1ccccc1F`?
CCHF vOTU inh-1: 31*; CCHF vOTU inh-2: -6

How did C/C(=N/NC(=O)c1cccnc1)c1cccc(O)c1 do in these assays?
CCHF vOTU inh-1: 4

How did Cn1nc(C(C)(C)C)cc1NC(=O)C1(C)CCN1C(=O)CC(c1ccccc1)c1ccccc1 (stereo not given) do in these assays?
CCHF vOTU inh-1: 33*; CCHF vOTU inh-2: -11

How did C/C(=N\NC(=O)c1cccc(S(=O)(=O)N2CCCC2)c1)c1ccc(OCC(=O)N(C)C)cc1 do in these assays?
RecA intein inh: -3; CCHF vOTU inh-1: -4

How did COC(=O)[C@@]12C[C@@H](CC(=O)NCc3cccc(C(F)(F)F)c3)C(=O)N(Cc3cccc4ccccc34)C1=CCC(C)(C)C2 do in these assays?
CCHF vOTU inh-1: 31*; CCHF vOTU inh-2: 1

What do the screens show for `Cc1ccc(NC(=O)CN(C)C(=O)CNC(=O)c2sc3ccccc3c2Cl)cc1`?
RecA intein inh: -2; CCHF vOTU inh-1: 12

Results for CCOC(=O)N1CC=C2C(C#N)=C(N)C(C#N)(C#N)[C@H](c3cccs3)C2C1 (stereo not given in full) ?
RecA intein inh: 11; CCHF vOTU inh-1: -1; 3CLpro inhibitor: -3; DUSP3 inh: 31

How did CC1CCC/C(=N\NC(=O)Nc2ccccc2)C1 (stereo not given) do in these assays?
RecA intein inh: -5; CCHF vOTU inh-1: 34*; 3CLpro inhibitor: 4; DUSP3 inh: 0; CCHF vOTU inh-2: -20

How did CCCCN(CCCNC(=O)Cn1nc(CC)n2c(cc3sc(C)cc32)c1=O)Cc1ccccc1 do in these assays?
RecA intein inh: 2; CCHF vOTU inh-1: 19; 3CLpro inhibitor: 1; DUSP3 inh: -3

How did c1ccc(CNCCc2c[nH]c3ccccc23)cc1 do in these assays?
RecA intein inh: 0; CCHF vOTU inh-1: -2; 3CLpro inhibitor: -2; DUSP3 inh: 6

Results for C=CCn1c(NC(=O)c2ccco2)c(S(=O)(=O)c2ccccc2)c2nc3ccccc3nc21 ?
DUSP3 inh: -3

Results for C[C@H](CO)N1C[C@H](C)[C@@H](CN(C)Cc2ccc(-c3ccccc3)cc2)Oc2ncc(C#C[C@@H](C)O)cc2C1=O ?
CCHF vOTU inh-1: 33*; CCHF vOTU inh-2: -25

What do the screens show for `Cc1ccc(S(=O)(=O)N2[C@@H](c3ccc(Cl)cc3)C(C(=O)O)=C[C@H]2CC2CCCC2)cc1`?
CCHF vOTU inh-1: 31*; CCHF vOTU inh-2: 20

What do the screens show for `CCC(c1ccc(O)cc1)C(CC)c1ccc(O)cc1` (stereo not given)?
CCHF vOTU inh-1: 1

How did Cc1oc(-c2ccc(Cl)cc2)nc1CN1CCCC(C(=O)N2CCOCC2)C1 (stereo not given) do in these assays?
RecA intein inh: 0; CCHF vOTU inh-1: 1; 3CLpro inhibitor: 3; DUSP3 inh: -16

Results for CC1=NN(c2ccccc2)C(=O)/C1=C\c1cc(C)n(C)c1C ?
RecA intein inh: 22; CCHF vOTU inh-1: 0; 3CLpro inhibitor: 0; DUSP3 inh: -4

Results for O=[N+]([O-])c1ccc(N2CCCCCC2)c2nonc12 ?
RecA intein inh: -14; CCHF vOTU inh-1: 14; 3CLpro inhibitor: -7; DUSP3 inh: 4

What do the screens show for `Cc1oc2c(cc(NS(=O)(=O)c3ccc(F)cc3)c3ccccc32)c1C(=O)O`?
RecA intein inh: -1; CCHF vOTU inh-1: 30*; 3CLpro inhibitor: 8; DUSP3 inh: -4; CCHF vOTU inh-2: -10

What do the screens show for `CCc1ccc(OCC(=O)Nc2ccc(S(=O)(=O)Nc3cc(C)on3)cc2)c(Br)c1`?
RecA intein inh: 7; CCHF vOTU inh-1: 44*; 3CLpro inhibitor: 11; DUSP3 inh: -29; CCHF vOTU inh-2: 2

What do the screens show for `CCOC(=O)c1sc(NC(=O)Nc2cccc(Cl)c2)cc1C`?
RecA intein inh: 2; CCHF vOTU inh-1: 30*; 3CLpro inhibitor: -1; DUSP3 inh: 11; CCHF vOTU inh-2: 0

How did O=c1c(O)c(-c2ccc(O)c(O)c2)oc2cc(O)cc(O)c12 do in these assays?
RecA intein inh: -4; CCHF vOTU inh-1: 32*; 3CLpro inhibitor: -1; DUSP3 inh: 13; CCHF vOTU inh-2: -6

How did CCOC(=O)C(/C=C(\C#N)C(=O)OCC)=C(/N)N1CCN(c2ccccc2)CC1 do in these assays?
RecA intein inh: -3; CCHF vOTU inh-1: 33*; 3CLpro inhibitor: -1; DUSP3 inh: 18; CCHF vOTU inh-2: 8

Results for CC(C)(O)CC[C@@H](O)[C@](C)(O)C1CC[C@@]2(O)C3=CC(=O)[C@]4(O)C[C@@H](O)[C@@H](O)C[C@]4(C)C3CC[C@]12C (stereo not given in full) ?
CCHF vOTU inh-1: -5

How did CN(Cc1ccccc1)c1cc2c(c3c1ccn3C)C1CCC2O1 (stereo not given) do in these assays?
CCHF vOTU inh-1: 5

What do the screens show for `COC(=O)c1ccc(NC(=O)CNCc2ccncc2)cc1`?
RecA intein inh: 0; CCHF vOTU inh-1: 32*; 3CLpro inhibitor: 1; DUSP3 inh: -7; CCHF vOTU inh-2: -11

How did Cc1nc2c([nH]1)C1(CCN(Cc3ccccc3)CC1)C(C#N)=C(N)O2 do in these assays?
CCHF vOTU inh-1: 40*; 3CLpro inhibitor: -6; DUSP3 inh: -10; CCHF vOTU inh-2: -24
